# TPT1 inh – Candida albicans TPT1 enzyme inhibitors, primary screen, biochemical, fluorescence polarization. tRNA 2'-phosphotransferase TPT1 (Candida albicans SC5314). recombinant caTPT1, FP RNA substrate dephosphorylation. inhibition, % at 5 µM. 300,000 tested, 0.81% active. AID 1962, 2009;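 active = inhibition above the mean of all tested compounds plus 3 SD, set per screening campaign, cut at about 24% in these data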;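 note: plate controls were DMSO alone for no effect and ferristatin control at 100 nM for full effect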
# Calb FLC – C. albicans growth inhibition with fluconazole, primary screen, CaCi-2 strain, Alamar Blue fluorescence. 300,000 tested, 0.57% active. C. albicans CaCi-2 (fluconazole-resistant clinical isolate) + fluconazole, 48 h. growth inhibition, % (no concentration beside the values);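 active = growth inhibition above about 58% in most replicates, limit read from the data, passing the limit was not always enough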;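 note: all wells also contain fluconazole at 8 µg/ml as a sub-toxic cotreatment; 0% = median of DMSO wells and 100% = median of geldanamycin control wells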
# Rpn11 inh – Rpn11 (PSMD14) deubiquitinase inhibitors, primary screen, biochemical, fluorescence polarization, uHTS | 26S proteasome non-ATPase regulatory subunit 14 (Homo sapiens), O00487 | human 26S proteasome, Ub4-pepOG fluorescence polarization; 20S core pre-blocked with epoxomicin | inhibition, % at 20 µM | 360,000 tested, 0.59% active | AID 588493, 2011;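 active = inhibition at 20 µM, scaled to each plate's controls, above about 33%, limit read from the data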
# IDE act – human IDE activators in live cells, primary screen, fluorescence polarization, HEK cells, FAbeta-B substrate; FAbeta-B cleavage; 0% vehicle, 100% cell-free pure enzyme wells; activation, % at 5.96 µM; 340,000 tested, 0.073% active; AID 493087, 2011;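 active = activation above the mean of all tested compounds plus 3 SD, set per screening campaign, cut at about 17% in these data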
# IDE inh – human IDE inhibitors in live cells, primary screen, fluorescence polarization, HEK cells, FAbetaB substrate; Insulin-degrading enzyme (Homo sapiens), P14735; FAbetaB cleavage; inhibition, % at 5.59 µM; 320,000 tested, 0.41% active; AID 434962, 2010;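 active = percent inhibition above the average of all tested compounds plus 3 SD, set per screening campaign, cut at about 16% in these data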;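 note: IDE supplied by intact live HEK cells; FP after avidin binding of uncleaved biotin substrate so inhibition keeps polarization high; 0% = DMSO wells and 100% = 60 µM reference IDE inhibitor Ii1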
# Rin1 Abl inh – inhibitors of Rin1-Abl protein binding, primary screen, biochemical, TR-FRET | Tyrosine-protein kinase ABL1 (Homo sapiens) + Ras and Rab interactor 1 (Homo sapiens), … | inhibition, % at 7.35 µM | 360,000 tested, 0.4% active | AID 588664, 2011; in the data active = inhibition above about 5%, passing the limit was not always enough
# Rpn11 inh conf – Rpn11 (PSMD14) deubiquitinase inhibitors, confirmation, biochemical, fluorescence polarization, single concentration | purified human 26S proteasome, Ub4-pepOG fluorescence polarization; proteasome pretreated with epoxomicin | 1,900 tested, 29% active | shares compounds with Rpn11 inh | inhibition, % at 20 µM
# MMP-2 inh – MMP-2 enzyme inhibition, confirmation, counter-screen for RPN11 inhibitor project, biochemical, fluorescence, single concentration; shares compounds with Rpn11 inh; recombinant MMP-2, FRET peptide cleavage fluorescence; inhibition, % at 20 µM; 1,900 tested, 4% active; AID 602330, 2012;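 note: human MMP-2 activated beforehand with APMA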
# Thrombin inh – bovine thrombin protease inhibition, confirmation, counter-screen for Rpn11 inhibitor project, biochemical, fluorescence polarization, single concentration; shares compounds with Rpn11 inh; bovine thrombin cleavage of Ub4-pepOG; inhibition, % at 20 µM; 1,900 tested, 13% active;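 active = mean inhibition at least 40% at 20 µM, or signal 3 deviations below plate average, so some actives read negative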;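 note: plate controls were thrombin with DMSO for no effect and buffer wells lacking thrombin for full effect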
# Target sequence (P00735 whole entry, looked up): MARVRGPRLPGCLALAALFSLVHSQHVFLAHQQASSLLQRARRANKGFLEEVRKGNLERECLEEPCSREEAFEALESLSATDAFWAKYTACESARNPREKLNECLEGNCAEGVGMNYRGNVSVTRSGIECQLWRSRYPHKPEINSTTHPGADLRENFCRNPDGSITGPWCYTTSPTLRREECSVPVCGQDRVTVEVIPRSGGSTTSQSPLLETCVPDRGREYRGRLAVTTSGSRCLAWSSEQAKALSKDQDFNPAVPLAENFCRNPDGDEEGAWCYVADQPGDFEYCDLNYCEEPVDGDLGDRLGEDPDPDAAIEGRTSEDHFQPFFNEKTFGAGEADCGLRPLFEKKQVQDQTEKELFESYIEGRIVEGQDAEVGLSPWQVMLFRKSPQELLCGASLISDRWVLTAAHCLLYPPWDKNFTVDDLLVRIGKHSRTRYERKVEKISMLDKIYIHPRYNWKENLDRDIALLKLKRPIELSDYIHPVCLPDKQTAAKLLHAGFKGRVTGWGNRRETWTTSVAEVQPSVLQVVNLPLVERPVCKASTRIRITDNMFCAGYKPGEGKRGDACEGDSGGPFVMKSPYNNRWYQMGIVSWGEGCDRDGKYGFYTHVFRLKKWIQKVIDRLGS
# An asterisk follows results filed as active; ? = inconclusive; · = no result shown. Compounds with a hit are over-represented: about 2.3% of the library has one in this group of screens. Cut-off read from the data, not from the text of the source, unless noted: active = inhibition above about 40%; inactive = the rest.
SMILES,TPT1 inh,Calb FLC,Rpn11 inh,IDE act,IDE inh,Rin1 Abl inh,Rpn11 inh conf,MMP-2 inh,Thrombin inh
Cc1ccc(S(=O)(=O)Nc2c(C(=O)O)[nH]c3ccccc23)c(C)c1,-4,·,6,2,0,-2,·,·,·
C=CCOc1ccc(Br)cc1/C=C1/SC(=Nc2ccc(C(=O)O)cc2)NC1=O,·,·,7,1,·,-1,·,·,·
CCOC(=O)c1nnc2cc(-c3ccccc3)nn2c1C,-2,·,46*,-1,-3,-4,0,-51,-1
COC(=O)c1ccc(-n2c(C)cc(C(=O)CCl)c2C)cc1,1,-32,-1,2,3,-3,·,·,·
CCN(CC)c1ccc(/C=N/N(c2ccccc2)c2ccccc2)c(O)c1,3,0,10,-4,4,3,·,·,·
O=C(CN1C(=O)/C(=C/c2ccco2)SC1=S)Nc1ccc(O)c(C(=O)O)c1,12,2,81*,-2,6,4,17,10,9
CCC1CCCCN1c1ccc([N+](=O)[O-])cc1/C=N/NC(=O)Cn1c2ccccc2c(=O)c2ccccc21 (stereo not drawn),2,-4,36*,2,1,-1,25,0,8
O=[N+]([O-])c1ccc(/C=N/Nc2ccccn2)cc1,14,-8,42*,4,-8,-2,19,-35,-3
Cc1ccsc1C(=O)OCC(=O)NC1CCCC(C)C1C (stereo not drawn),·,·,-5,2,1,1,·,·,·
O=C(N/N=C/c1cccc([N+](=O)[O-])c1)c1cccc(Br)c1,3,6,3,2,-2,-2,·,·,·
CSc1nc2ccc3nc(NC(=O)c4ccc(C)cc4)sc3c2s1,1,1,8,2,1,-2,·,·,·
COc1cccc(-c2cc(C(=O)Nc3cc(C)on3)no2)c1,0,5,59*,-6,5,-3,31,32,-7
CCOC(=O)C1=C(C)Nc2ccccc2N=C1NC(=O)c1oc2ccccc2c1COC,·,·,1,4,4,3,·,·,·
CN1/C(=C\P(=O)(N(C)C)N(C)C)C(C)(C)c2ccccc21,-9,32,60*,8,-1,-1,33,-18,22
N#Cc1cc(C#N)c(SCC(=O)N2CC(=O)Nc3ccccc32)nc1N,·,·,43*,-3,1,1,28,-57,23
CCc1nc(C)c(C(=O)N2CCCC(C(=O)Nc3cccc(-c4cccc(C)c4)c3)C2)o1 (stereo not drawn),2,8,4,1,4,-1,·,·,·
CC(C)Sc1nc2sc(-c3ccccc3)cc2c(=O)n1N,-3,·,-6,4,8,-2,·,·,·
O=C(Nc1nc(-c2ccco2)cs1)c1ccccc1,20,31,45*,-4,7,1,-3,11,-11
Cc1ccccc1CN1C(=O)C(C)Sc2ccc(-c3ccco3)cc21 (stereo not drawn),·,·,60*,·,·,3,46*,4,25
COc1ccc(Cl)cc1NC(=O)C1Cc2cc(S(=O)(=O)N3CCCC3)ccc2N1C(C)=O (stereo not drawn),1,-4,4,5,2,1,·,·,·
O=C1Nc2cc(C(=O)NCCCN3CCCC3)ccc2S/C1=C\c1ccccc1,1,11,7,4,-1,-4,·,·,·
CCCC(=O)N=C1SC2CS(=O)(=O)CC2N1c1ccc(-c2nc3ccc(C)cc3s2)cc1 (stereo not drawn),5,-1,46*,-8,0,4,2,-25,-5
Cc1cc(NC(=O)c2ccc3sc([C@@H]4O[C@H](CO)[C@H](O)[C@H](O)[C@H]4O)nc3c2)n(C)n1,·,·,3,·,·,-3,·,·,·
CN1CCC(N(C)C(=O)c2sc3cc(F)ccc3c2Cl)CC1,-2,-21,109*,5,2,2,-13,0,-6
N#CCC(=O)Nc1ccc(C(=O)OCC(=O)NC(=O)NCc2ccco2)cc1,·,·,45*,2,8,5,28,41*,28
SMILES,TPT1 inh,Calb FLC,Rpn11 inh,IDE act,IDE inh,Rin1 Abl inh,Rpn11 inh conf,MMP-2 inh,Thrombin inh
CCCNC(=S)N1CCN(c2nc(-c3ccc(C)cc3)cs2)CC1,0,5,4,-16,14,-2,·,·,·
COc1ccc(-c2ccc3[nH]c4c(c3c2)CCN2C[C@@H]([C@H](C)O)[C@@H](N(C)C(=O)Nc3cc(Cl)cc(Cl)c3)C[C@@H]42)cc1,·,·,41*,·,·,-2,26,5,3
S=C(c1cn(CCOc2cccc3ccccc23)c2ccccc12)N1CCCC1,1,-3,46*,5,0,-1,52*,-34,28
Cc1ccc(/C=C2\SC(=S)N(C3CCS(=O)(=O)C3)C2=O)o1 (stereo not drawn),5,?,51*,3,5,0,10,23,3
CCc1ccc(C(=O)NNc2cc(Cl)cc(Cl)c2)cc1,-1,-2,1,-1,4,2,·,·,·
Cc1ccc(C(=O)Nc2ccc(C(=O)N/N=C/c3ccncc3)cc2)cc1,0,-18,·,·,3,·,·,·,·
Cc1ccsc1C(=O)NCCc1c[nH]c2ccccc12,-3,-3,-9,7,6,-6,·,·,·
Cc1ccc(S(=O)(=O)N2C[C@H]3[C@H]4C(=O)N(c5ccccc5)C(=O)[C@H]4C[C@H](OC(=O)Nc4cccs4)[C@@]3(O)C2)cc1,·,·,1,·,·,-5,·,·,·
CCCCn1c(/N=C/c2ccc(N(C)C)cc2)nc2ccccc21,24,39,52*,3,0,3,72*,-14,59*
CCCCN(C=O)c1c(CC)nc2c(OCc3ccc(S(C)(=O)=O)cc3)cccn12,·,·,5,·,·,1,·,·,·
O=C(CCNS(=O)(=O)c1ccc(OC(F)(F)F)cc1)NCCc1c[nH]c2ccccc12,·,·,14,3,-3,5,·,·,·
S=c1[nH]nc(-c2cc(-c3ccccc3)n[nH]2)n1/N=C/c1cccc(Cl)c1,2,-1,177*,2,0,0,157*,19,81*
Cc1oc2cc(OCC(=O)O)ccc2c(=O)c1Oc1ccccc1,-2,16,0,1,-5,2,·,·,·
